Screening results as filed in PubChem BioAssay.
A selection: hits, their analogues and other compounds. The true share with any hit is near 19%.
uPA generation: inhibitors of cell surface uPA generation; cell surface uPA generation assay, qHTS; 0.31% of 330,000 active; Potency, µM (doses to about 38.3 µM), hits mostly inhibitors; active = well fitted inhibition curve with a large enough effect; inconclusive = small, poorly fitted or top-dose-only effect; inactive = no such curve, though single readings can be large or run the other way; tested in mouse RAW 264.7 cells; note: nearly all actives have a fitted effect of over 55% in size
TDP1 cell noCPT: qHTS for Inhibitors of human tyrosyl-DNA phosphodiesterase 1 (TDP1): qHTS in cells in absence of CPT. DT40 Tdp1-/- hTDP1 cells, no CPT, ATP luminescence, 48 h. Potency, µM (series often up to 46.2 µM), usual class: inhibitors. 15% of 420,000 active; note: nearly all actives have a fitted effect of over 55% in size
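Cells were dispensed at 400 per well, compounds added by pin tool, plates incubated ≥48 hr at 37 °C, then CellTiter-Glo added for 30 min at room temperature before luminescence reading. Line: DT40 Tdp1-/- complemented with hTDP1; camptothecin omitted.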
HT1080NT lethal: kills 2HG-producing HT-1080-NT fibrosarcoma cells. HT-1080-NT fibrosarcoma viability, CellTiter-Glo ATP luminescence, 48 h. Potency, µM (series often up to 46.1 µM), most hits filed as cytotoxic. 1.6% of 360,000 active. AID 686970;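 note: NT is the 2HG producing partner of a matched IDH1 knockdown line; nearly all actives have a fitted effect of over 55% in size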
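HT-1080-NT fibrosarcoma cells (2HG-overproducing), 750 cells/well in RPMI with 5% FBS, dosed after 2 h and incubated 48 h at 37C. CellTiter-Glo luminescence normalized to DMSO and no-cell wells; concentration-response curves fitted and classed.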
IL-1B inflam inh: inflammasome signaling inhibition, IL-1 beta readout. THP-1 LPS/ATP IL-1B secretion, AlphaLISA, 16 h; stronger effect = lower value. activity change, % at 57.5 µM. 4.7% of 360,000 active. AID 743279; in the data active = activity change below about -50%; inconclusive = mostly about -30% to -49%
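THP-1 cells pretreated 1 hr with compounds (up to 57.5 uM final), then stimulated with LPS (250 ng/mL final) plus ATP (1.25 mM final); secreted IL-1B measured by AlphaLISA after 16 hr, decreased signal indicating inhibition.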
HT1080 IDH1KD tx: kills HT-1080 cells with IDH1 knockdown; HT-1080 IDH1 knockdown viability, ATP luminescence, 48 h; Potency, µM (series often up to 46.1 µM), usual class: cytotoxic; 2% of 360,000 active; AID 686971
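In this qHTS, HT-1080 cells depleted of IDH1 are exposed for 48 h at 37 °C to compound titrations. Toxicity is scored from CellTiter-Glo luminescence, with DMSO as full viability and medium alone as none.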
TDP1 cell CPT: DT40-hTDP1 cell growth loss with CPT | 12% of 420,000 active | chicken DT40 Tdp1-/-;hTDP1 cells + 20 nM CPT, ATP luminescence, 48 h | Potency, µM (titrated, usually from 46.2 µM), hits mostly inhibitors; note: nearly all actives have a fitted effect of over 55% in size
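Chicken DT40 Tdp1-/- cells complemented with human TDP1, 400 cells/well, exposed to compounds plus 20 nM camptothecin for at least 48 h at 37 C; viability read as ATP content by CellTiter-Glo luminescence.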
Large screens that a line does not name were inactive. Unless noted, calls come from the whole dose curve; as a rule, active = well fitted curve in the direction sought with a large enough effect; inconclusive = small, poorly fitted or top-dose-only effect, or another doubt; inactive = no such curve, though single readings can be large; an effect the other way counts as inactive or inconclusive.

Oc1ccccc1C=NN=Cc1c(O)ccc2ccccc12	TDP1 cell noCPT inconclusive, TDP1 cell CPT inconclusive
O=C(CSc1nc2c([nH]c3ccccc32)c(=O)n1-c1ccccc1)N1CCCC1	none (no result: uPA generation, HT1080NT lethal, IL-1B inflam inh, HT1080 IDH1KD tx)
COC(=O)c1c(NC(=O)Cc2cccs2)sc(C)c1C	none (no result: uPA generation)
CCOC(=O)C1=C(c2ccccc2)NC(N)=NC1c1ccc(OCc2ccc(C(=O)OC)cc2)cc1 (configuration not stated)	TDP1 cell noCPT 13µM, HT1080NT lethal 23µM, IL-1B inflam inh -67, HT1080 IDH1KD tx 21µM, TDP1 cell CPT inconclusive
CC(C)N1C(=O)C(Cc2nc3ccccc3c(=O)n2-c2ccccc2)c2ccccc21 (configuration not stated)	TDP1 cell CPT inconclusive
COC(=O)c1cccc(NC(=S)Nc2cccc(Cl)c2C)c1	TDP1 cell noCPT inconclusive, TDP1 cell CPT inconclusive
Cc1cc(NC(=O)CSc2nc(-c3ccco3)cc(C(F)(F)F)n2)no1	TDP1 cell noCPT 0.73µM, HT1080NT lethal 0.58µM, HT1080 IDH1KD tx 0.52µM, TDP1 cell CPT 0.58µM
COc1cc(OCc2ccccc2)c(OC)c(OCc2ccccc2)c1	TDP1 cell noCPT inconclusive, TDP1 cell CPT 21µM
CCn1nc(C)c(NC(=O)CCCSc2nc(-c3ccco3)cc(C(F)(F)F)n2)c1C	TDP1 cell noCPT 15µM, TDP1 cell CPT 18µM
CCN(CC)CCNC(=O)C1c2cc(OC)c(OC)cc2C(=O)N(C)C1c1cccs1 (configuration not stated)	none
O=C(Nc1ccc2c(c1)OCO2)c1cc(C2CCCCN2C(=O)c2ccccc2)on1 (configuration not stated)	TDP1 cell noCPT 9.2µM, TDP1 cell CPT 13µM (no result: uPA generation)
O=C1CCc2cc(S(=O)(=O)NC(C(=O)Nc3ccc(F)cc3)c3ccccc3)ccc2N1 (configuration not stated)	TDP1 cell CPT inconclusive (no result: uPA generation, HT1080NT lethal, IL-1B inflam inh, HT1080 IDH1KD tx)
Cc1nc2cc(-c3ccc(Cl)cc3)nn2c(NCCN(C)C)c1C	TDP1 cell noCPT 7.3µM, HT1080NT lethal inconclusive, IL-1B inflam inh -75, TDP1 cell CPT 7.3µM
O=C(NC(NC(=S)Nc1ccc(Cl)cc1Cl)C(Cl)(Cl)Cl)c1cccc([N+](=O)[O-])c1 (configuration not stated)	TDP1 cell noCPT 5.8µM, HT1080NT lethal inconclusive, IL-1B inflam inh -102, HT1080 IDH1KD tx inconclusive, TDP1 cell CPT 7.3µM
CCOc1ccc(NC(=O)CN(C)C2=NS(=O)(=O)c3ccccc32)cc1	none (no result: uPA generation)
COc1ccc([C@H]2CC(=O)C=C(c3cc(C=O)ccc3OC)C2)cc1	uPA generation 6.31µM, TDP1 cell noCPT 5.8µM, HT1080NT lethal inconclusive, HT1080 IDH1KD tx 14.6µM, TDP1 cell CPT 4.61µM
COC(=O)CN(C#N)c1nc(NCc2ccccc2)nc(OC)n1	TDP1 cell noCPT inconclusive, IL-1B inflam inh -66.7, TDP1 cell CPT inconclusive
CC(C)(S)C(=O)N[C@@H](CS)C(=O)O	none (no result: uPA generation, HT1080NT lethal, IL-1B inflam inh, HT1080 IDH1KD tx)
O=[N+]([O-])c1cccc(Cl)c1NCCNc1ncc(C(F)(F)F)cc1Cl	TDP1 cell noCPT inconclusive, TDP1 cell CPT inconclusive
O=C(c1cc(COc2ccc(F)cc2Cl)on1)N1CCN(C2CCCC2)CC1	TDP1 cell noCPT inconclusive, IL-1B inflam inh inconclusive, TDP1 cell CPT 18µM
COc1ccc2[nH]cc(CCNC(=O)c3cnn(-c4ccc(C)cc4)c3C3CCN(C(=O)OC(C)(C)C)CC3)c2c1	TDP1 cell noCPT 5.2µM, TDP1 cell CPT 9.2µM (no result: uPA generation, HT1080NT lethal, IL-1B inflam inh, HT1080 IDH1KD tx)
O=c1[nH]c(=S)[nH]c2c1C(c1cccc(C(F)(F)F)c1)OC(CCc1ccccc1)C2 (configuration not stated)	TDP1 cell noCPT inconclusive, HT1080NT lethal inconclusive, HT1080 IDH1KD tx inconclusive, TDP1 cell CPT inconclusive (no result: uPA generation)
COc1ccc(C2C(C#N)=C(C)NC3=C2C(=O)CC(C)(C)C3)cc1 (configuration not stated)	none
O=C(NCCN1CCCCC1)c1cc(Cl)ccc1Cl	none
